According to PubChem BioAssay (NCATS):
Records with an inconclusive call do not appear. Unmarked numbers belong to inactive results. The call rests on the fitted dose curve; in most records, active means well fitted cell-killing curve with a large enough effect; inconclusive means small, poorly fitted or top-dose-only effect; inactive means no such curve, though single readings can be large or run the other way.

Test: qHTS of pediatric cancer cell lines to identify multiple opportunities for drug repurposing: Primary screen for NB1643 cells (AID 1347099); further: nearly all actives have a fitted effect of over 50% in size
Details: NB1643 neuroblastoma viability, CellTiter-Glo luminescence, 48 h; series mostly up to 46 µM; activity change, negative = cytotoxic: at the top concentration
Source text: Drug repurposing or repositioning has been offered as a strategy for drug development in oncology programs. This approach has special potential for childhood cancers and other rare or orphan diseases, where the expected return on new drug development has been a disincentive to pharmaceuticals. […] In this project we exploit the poly-pharmacology of drugs to discover new indications via phenotypic screening of a panel of 19 well-characterized cell lines derived from solid tumors seen in children and adolescents. The goal is to identify approved drugs with previously unrecognized anticancer properties that has the potential to reveal new mechanisms and biological processes involved in carcinogenesis or drug resistance. We employed a titration-based paradigm (quantitative high-throughput screening or qHTS), where all compounds were tested at multiple concentrations for their effect on cell viability. Concentration-response curves (CRCs) were derived directly from the primary screen, and both potency and efficacy values were used to identify compounds with robust bioactivity profiles. We screened the NIH Chemical Genomics Center (NCGC) Pharmaceutical Collection (NPC) and Mechanism Interrogation Plate (MIPE) small molecule collections of approved and investigational compounds against these cell lines; and measured metabolically active cells after 48 hours of compound treatment as a proxy for cell viability. […] Assay Submitter: Nathalia J. Martinez, National Center for Advancing Translational Sciences, National Institutes of Health, Rockville, MD, USA; email: natalia.martinez@nih.gov Shen, M et al. Quantitative high-throughput phenotypic screening of pediatric cancer cell lines identifies multiple opportunities for drug repurposing. Oncotarget 2017 Dec 19;9(4):4758-4772. PMID 29435139.
The cells were obtained from University of North Carolina (UNC), Pediatric Preclinical Testing Program (PPT), and Coriell Institute (CI). qHTS cell viability assay: Cells were assayed in growth media at a density of 500-1,000 cells/well. Five microliters of cells were dispensed into 1,536-well, white, solid-bottom, TC-treated plates (Greiner Bio One) using a multidrop dispenser and incubated at 37 degrees C, 5% CO2, under a humidified atmosphere for 5 hours. Twenty-three nanoliters of compounds and controls (neutral control DMSO or positive control bortezomib at final concentration of 2.3 µM) were subsequently transferred by Kalypsys pintool. For primary screens, the MIPE collection was tested at 11-point dilutions (final concentrations range from 0.78 nM to 46 µM) and the NPC collection at 8-point dilutions (final concentrations range from 0.59 nM to 46 µM). Compounds tested in follow-up screens were assayed at 11-point dilutions. Cells were incubated for 48 hours, followed by addition of 3 µL of CellTiter-Glo (Promega). After a 15 min incubation at room temperature, samples were analyzed for luminescence intensity using a ViewLux High-throughput CCD imager equipped with clear filters.

Row | Structure (SMILES) | activity change, negative = cytotoxic
1 | Cc1ncc(COP(=O)(O)O)c(C=O)c1O | 3.38%
2 | CNCCCC1c2ccccc2C=Cc2ccccc21 | -2.9%
3 | O=C(O)[C@H](O)c1ccccc1 | 3.96%
4 | C[C@H](NC(CCc1ccccc1)C(=O)O)C(=O)N1CCC[C@H]1C(=O)O (stereo not given in full) | 8.78%
5 | N[C@H]1C(O)O[C@H](CO)[C@@H](O)[C@@H]1O (stereo not given in full) | 14.1%
6 | O=C(O)c1ccccc1O | 8.24%
7 | CC1(C)CO[C@@H](CC(=O)O)CN1 | 2.61%
8 | CC(=O)Oc1ccc(C2(c3ccc(OC(C)=O)cc3)C(=O)Nc3ccccc32)cc1 | -17.4%
9 | CC1(C)S[C@@H]2[C@H](NC(=O)Cc3ccccc3)C(=O)N2[C@H]1C(=O)O (tested in a mixture with another compound) | 8.01%
10 | CCOc1nc2cccc(C(=O)O)c2n1Cc1ccc(-c2ccccc2-c2nn[nH]n2)cc1 | 3.36%
11 | C#CCN(C)Cc1ccccc1 | 12.9%
12 | O=C(O)Cc1sc(-c2ccccc2)nc1-c1ccc(Cl)cc1 | 9.38%
13 | CS(=O)(=O)c1ccc([C@@H](O)[C@@H](CF)NC(=O)C(Cl)Cl)cc1 | -3.88%
14 | C[C@@H](O)[C@H](N)C(=O)O | 1.73% [at 16.1 µM]
15 | CCCCOc1cc(C(=O)OCCN(CC)CC)ccc1N | -2.8%
16 | Nc1ccc(S(=O)(=O)Nc2nccs2)cc1 | 18.5%
17 | O=C1NC(=O)[C@@]2(CCOc3ccc(F)cc32)N1 | 0.811%
18 | C[C@H]1O[C@H](O[C@H]2[C@H](O)[C@@H](O)[C@@H](O[C@H]3[C@H](O)[C@@H](O)[C@H](O)O[C@@H]3CO)O[C@@H]2CO)[C@H](O)[C@@H](O)[C@@H]1N[C@H]1C=C(CO)[C@@H](O)[C@H](O)[C@H]1O | 7.62%
19 | CNC(=O)Oc1ccc2c(c1)[C@]1(C)CCN(C)[C@@H]1N2C | 12.8%
20 | CCCCN(CCCC)CC(O)c1cc(Cl)cc2c1-c1ccc(Cl)cc1/C2=C/c1ccc(Cl)cc1 (stereo not given) | 15.3%

Row | Structure (SMILES) | activity change, negative = cytotoxic
21 | C[C@H](N)[C@H](O)c1cccc(O)c1 | 3.85%
22 | CN1CCOC(c2ccccc2)c2ccccc2C1 (stereo not given) | 31.4%
23 | C[C@H]1O[C@@H](n2cc(F)c(=O)[nH]c2=O)[C@H](O)[C@@H]1O | 0%
24 | COc1ccc(Cl)cc1C(=O)NCCc1ccc(S(=O)(=O)NC(=O)NC2CCCCC2)cc1 | -25.8%
25 | Nc1ccc(S(=O)(=O)NC(=O)c2ccccc2)cc1 | -7.31%
26 | Cc1cccc(Nc2cc(Cl)nc(SCC(=O)O)n2)c1C | 7.2%
27 | NC(=O)c1ncn([C@@H]2O[C@H](CO)[C@@H](O)[C@H]2O)c1N | 2.83%
28 | CC(CN1c2ccccc2Sc2ccccc21)N(C)C (stereo not given) | -4.91%
29 | CCN(CC)C(C)CN1c2ccccc2Sc2ccccc21 (stereo not given) | 2.94%
30 | OC[C@H]1O[C@@H](O[C@@H]2[C@@H](CO)O[C@](O)(CO)[C@H]2O)[C@H](O)[C@@H](O)[C@H]1O | 1.19%
31 | N[C@@H](CSCCCO)C(=O)O | 16% [at 16.1 µM]
32 | [O-][n+]1cccc(CO)c1 | 0%
33 | CC(C)(C(=O)O)c1ccc(C(O)CCCN2CCC(C(O)(c3ccccc3)c3ccccc3)CC2)cc1 (stereo not given) | 23.5%
34 | C/C(=C(\CCOP(=O)(O)O)SC(=O)c1ccccc1)N(C=O)Cc1cnc(C)nc1N | 16.8% [at 4.84 µM]
35 | CCOc1ccc2ccccc2c1C(=O)N[C@@H]1C(=O)N2[C@@H]1SC(C)(C)[C@@H]2C(=O)O | 15.1%
36 | OCC(O)CN1CCN(c2ccccc2)CC1 (stereo not given) | -2.88%
37 | O=C(O)COc1nn(Cc2ccccc2)c2ccccc12 | 4.62%
38 | CCOC(=O)c1ccc(O)cc1 | 11.6%
39 | CNCC(O)c1ccc(O)c(O)c1 (stereo not given) | -5.18%
40 | O=C1NS(=O)(=O)c2ccccc21 | 12.5%
